{
  "source": "the supplement of paper PMC9942566",
  "note": "± gives the standard deviation of the averaged measurements.",
  "data": [
    {"tested_on": "Serratia marcescens K904 PosmB-luxCDABE reporter (pMQ747)", "assay": "PosmB-lux reporter fold induction (RLU/OD600 relative to no-compound control), highest over Biolog concentrations; higher = stronger reporter activation", "settings": "ΔrcsB mutant CMS5177; 4 h", "description": "(§1)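 Serratia marcescens K904 (wild type) or its isogenic ΔrcsB mutant, carrying the Rcs-dependent PosmB-luxCDABE reporter plasmid pMQ747, was grown in LB at OD600 0.1 in Biolog Phenotype MicroArray plates PM11-20 for 4 h at 30-32°C. Each compound is present at 3-4 proprietary concentrations (not stated); per the Fig. S1 legend the value given is the highest fold over those wells. Three independent trials.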", "values": [
      {"compound": "O=c1c(O)c(-c2cc(O)c(O)c(O)c2)oc2cc(O)cc(O)c12", "note": "[myricetin] (Biolog plate: PM18, well positions: G9-12)", "PosmB-lux reporter fold induction": "0.868 ± 0.31"},
      {"compound": "CCn1cc(C(=O)O)c(=O)c2cc(F)c(N3CCNCC3)nc21", "note": "[Enoxacin] (Biolog plate: PM11, well positions: E5-8)", "PosmB-lux reporter fold induction": "1.45 ± 0.3"},
      {"compound": "CS(=O)(=O)c1ccc([C@@H](O)[C@@H](CO)NC(=O)C(Cl)Cl)cc1", "note": "[thiamphenicol] (Biolog plate: PM18, well positions: A9-12)", "PosmB-lux reporter fold induction": "0.916 ± 0.32"},
      {"compound": "NCC[C@H](O)C(=O)N[C@@H]1C[C@H](N)[C@@H](O[C@H]2O[C@H](CN)[C@@H](O)[C@H](O)[C@H]2O)[C@H](O)[C@H]1O[C@H]1O[C@H](CO)[C@@H](O)[C@H](N)[C@H]1O", "note": "[Amikacin] (Biolog plate: PM11, well positions: A2-4)", "PosmB-lux reporter fold induction": "1 ± 0.088"},
      {"compound": "Nc1ccc2cc3ccc(N)cc3nc2c1", "note": "[proflavine] (Biolog plate: PM20, well positions: D1-4)", "PosmB-lux reporter fold induction": "1.91 ± 0.49"},
      {"compound": "O=C(O)c1cc(O)c(O)c(O)c1", "note": "[gallic acid] (Biolog plate: PM19, well positions: A5-8)", "PosmB-lux reporter fold induction": "1.33 ± 0.48"}
    ]},
    {"tested_on": "Serratia marcescens K904 PosmB-luxCDABE reporter (pMQ747)", "assay": "PosmB-lux reporter fold induction (RLU/OD600 relative to no-compound control), highest over Biolog concentrations; higher = stronger Rcs reporter activation", "settings": "wild type K904; 4 h", "description": "as §1", "values": [
      {"compound": "Nc1ncn([C@@H]2O[C@H](CO)[C@@H](O)[C@H]2O)c(=O)n1", "note": "[5-azacytidine] (Biolog plate: PM16, well positions: E5-8)", "PosmB-lux reporter fold induction": "1.15 ± 0.41"},
      {"compound": "CCN1CCN(C(=O)N[C@@H](C(=O)N[C@@H]2C(=O)N3C(C(=O)O)=C(CSc4nnnn4C)CS[C@H]23)c2ccc(O)cc2)C(=O)C1=O", "note": "[cefoperazone] (Biolog plate: PM17, well positions: G9-12)", "PosmB-lux reporter fold induction": "2.11 ± 0.69"},
      {"compound": "OCC(O)CS", "note": "(stereo not given) [thioglycerol] (Biolog plate: PM19, well positions: H5-8)", "PosmB-lux reporter fold induction": "1.22 ± 0.31"},
      {"compound": "CO[C@@]1(NC(=O)Cc2cccs2)C(=O)N2C(C(=O)O)=C(COC(N)=O)CS[C@@H]21", "note": "[Cefoxitin] (Biolog plate: PM14, well positions: E1-4)", "PosmB-lux reporter fold induction": "4.05 ± 0.85"},
      {"compound": "O=C(OC[C@H]1O[C@@H](OC(=O)c2cc(O)c(O)c(OC(=O)c3cc(O)c(O)c(O)c3)c2)[C@H](OC(=O)c2cc(O)c(O)c(OC(=O)c3cc(O)c(O)c(O)c3)c2)[C@@H](OC(=O)c2cc(O)c(O)c(OC(=O)c3cc(O)c(O)c(O)c3)c2)[C@@H]1OC(=O)c1cc(O)c(O)c(OC(=O)c2cc(O)c(O)c(O)c2)c1)c1cc(O)c(O)c(OC(=O)c2cc(O)c(O)c(O)c2)c1", "note": "[tannic acid] (Biolog plate: PM17, well positions: F9-12)", "PosmB-lux reporter fold induction": "1.5 ± 0.49"},
      {"compound": "S=c1nc[nH]c2nc[nH]c12", "note": "[6-Mercapto-purine] (Biolog plate: PM13, well positions: C1-4)", "PosmB-lux reporter fold induction": "1.6 ± 0.2"},
      {"compound": "O=c1c(O)c(-c2cc(O)c(O)c(O)c2)oc2cc(O)cc(O)c12", "note": "[myricetin] (Biolog plate: PM18, well positions: G9-12)", "PosmB-lux reporter fold induction": "1.05 ± 0.13"},
      {"compound": "O=P(O)(O)OP(=O)(O)O", "note": "[sodium pyrophosphate decahydrate] (Biolog plate: PM18, well positions: A5-8)", "PosmB-lux reporter fold induction": "1.27 ± 0.59"},
      {"compound": "NC(CO)C(=O)NO", "note": "(racemic) [D,L-Serine hydroxamate] (Biolog plate: PM12, well positions: C9-12)", "PosmB-lux reporter fold induction": "3.63 ± 0.5"},
      {"compound": "CCn1cc(C(=O)O)c(=O)c2cc(F)c(N3CCNCC3)nc21", "note": "[Enoxacin] (Biolog plate: PM11, well positions: E5-8)", "PosmB-lux reporter fold induction": "2.1 ± 0.62"},
      {"compound": "CN[C@@H]1[C@H](O[C@H]2[C@H](O[C@H]3[C@H](O)[C@@H](O)[C@H](N=C(N)N)[C@@H](O)[C@@H]3N=C(N)N)O[C@@H](C)[C@]2(O)C=O)O[C@@H](CO)[C@H](O)[C@H]1O", "note": "[streptomycin] (Biolog plate: PM16, well positions: E1-4)", "PosmB-lux reporter fold induction": "0.916 ± 0.16"},
      {"compound": "CS(=O)(=O)c1ccc([C@@H](O)[C@@H](CO)NC(=O)C(Cl)Cl)cc1", "note": "[thiamphenicol] (Biolog plate: PM18, well positions: A9-12)", "PosmB-lux reporter fold induction": "0.659 ± 0.017"},
      {"compound": "N=C(NCCCCCCNC(=N)NC(=N)Nc1ccc(Cl)cc1)NC(=N)Nc1ccc(Cl)cc1", "note": "[chlorhexidine] (Biolog plate: PM19, well positions: C1-4)", "PosmB-lux reporter fold induction": "1.21 ± 0.081"},
      {"compound": "c1cnc2c(c1)ccc1cccnc12", "note": "[1,10-Phenanthroline] (Biolog plate: PM15, well positions: C9-12)", "PosmB-lux reporter fold induction": "1.36 ± 0.36"}
    ]}
  ]
}
